Compounds with a hit are over-represented: about 7% of the library has one in this group of screens.
ADAM17 inh: inhibits human ADAM17; P78536; recombinant ADAM17, EDANS/DABCYL FRET peptide cleavage; inhibition, % at 6.95 µM; hit rate 0.83% among 370,000; AID 720648;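 active means inhibition above the mean of compounds lying between control limits plus 3 SD, set per campaign, cut at about 8.5% in these data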
ADAM10 inh: ADAM10 inhibition, QFRET primary screen | AID 720582 | recombinant ADAM10, EDANS/DABCYL FRET peptide cleavage, 3 h | O14672 | hit rate 0.62% among 370,000 | inhibition, % at 7 µM;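 active means inhibition above a per-campaign cutoff equal to the mean of compounds falling between control-based bounds plus 3 SD, cut at about 20% in these data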
rCAG binder: binds r(CAG) RNA repeats | r(CAG) RNA repeat, TO-PRO-1 dye displacement fluorescence | inhibition, % at 3 µM | hit rate 1.3% among 370,000 | AID 651821;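 active means inhibition above the plate cutoff, the mean of all test compounds on that plate plus 3 SD, cut at about 35% in these data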;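 further: higher means more dye released from RNA so lower well fluorescence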
GRIN3A LBD mod: NR3A (human) ligand-binding domain modulation | NR3A LBD differential scanning fluorimetry, Tm shift; 0% = protein alone, 100% = glycine-bound protein | hit rate 2.5% among 340,000 | AID 1259313 | Tm shift relative to glycine control, % at 25 µM;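 active means melting temperature shift of at least 10% of the positive control shift, at one fixed dose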
AHR act: human AHR activation | activation, % at 5 µM | AID 2796 | hit rate 2.5% among 320,000 | P35869 | AHR-responsive luciferase reporter cells, luminescence; in the data active means activation above about 47%
KLK7 zymogen act: activators of human kallikrein-7 zymogen | P49862 | purified proKLK7, EDANS-DABCYL substrate fluorescence; 100% is mature enzyme control, 0% vehicle | activation, % at 7 µM | hit rate 0.9% among 370,000 | AID 652039;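 active means activation above the mean of all tested compounds plus 3 SD, computed per campaign excluding outliers beyond control limits, cut at about 13% in these data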
Of the large screens only hits and unclear results are named; the others gave an inactive call.

C=CCOC(=O)N[C@@H](c1cccc(OC)c1)[C@@H](C)/C=C/CC(=O)O	none (no result: GRIN3A LBD mod, AHR act)
COc1ccc(CN(C(=O)Cc2c[nH]c3ccccc23)C(C(=O)NC2CCCCC2)c2ccc(C)o2)cc1 (stereo not drawn)	ADAM17 inh 12, ADAM10 inh 26
Cc1ccc(/C=N\NC(=O)c2cc(OCC(F)(F)F)ccc2OCC(F)(F)F)cc1	GRIN3A LBD mod 14
CCCc1ccc(OCc2ccc(C(=O)Nc3cccc(C)n3)o2)c(OC)c1	AHR act 60
CCn1c2ccccc2c2cc(NC(=O)COC(=O)c3cccc(F)c3)ccc21	none (no result: GRIN3A LBD mod, AHR act)
Cc1cc(NS(=O)(=O)c2ccc(NC(=O)CSc3nnc(-c4ccncc4)n3-c3ccccc3)cc2)nc(C)n1	none (no result: GRIN3A LBD mod, AHR act)
CN1Cc2nnn(Cc3ccccc3)c2-c2ccccc2S1(=O)=O	none (no result: GRIN3A LBD mod, AHR act)
O=C1c2ccccc2C(=O)N1OCc1ccc(Cl)cc1	AHR act 51
Cc1cc2nc(-c3ccccc3O)[nH]c2cc1C	GRIN3A LBD mod 26.7 (no result: AHR act)

High-throughput results: PubChem BioAssay, several laboratories
